From PubChem BioAssay (NCI)
About 83,000 compounds went through this panel and 20% of them were active in at least one assay; those are over-represented in the sample as a whole.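 Single-concentration screen, 48 h exposure, 96-well plates. Endpoint: percent growth. Below 10 = active.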 The source made the active and inactive calls.

Assays:
Assay in all cases: NCI-60 one-dose screen, 48 h (100 = growth as untreated, 0 = no growth, -100 = all killed)
Conditions in all cases: 10 µM
HT29 colon = test system: HT29 colon
SNB-75 CNS = test system: SNB-75 CNS
SNB-19 CNS = test system: SNB-19 CNS
U251 CNS = test system: U251 CNS
SK-MEL-5 melanoma = test system: SK-MEL-5 melanoma
UACC-62 melanoma = test system: UACC-62 melanoma
LOX IMVI melanoma = test system: LOX IMVI melanoma
SK-MEL-28 melanoma = test system: SK-MEL-28 melanoma
SK-MEL-2 melanoma = test system: SK-MEL-2 melanoma

Measured: growth

COc1ccc(C2=NN(C(=O)c3ccc(S(C)(=O)=O)cc3)C(c3ccc(OC)c(OC)c3)C2)c(OC)c1 (stereo unspecified)
inactive: HT29 colon 103% | SNB-75 CNS 94% | SNB-19 CNS 99.1% | U251 CNS 106% | SK-MEL-5 melanoma 90% | UACC-62 melanoma 95.2% | LOX IMVI melanoma 103% | SK-MEL-28 melanoma 112%

CCOC(=O)C1CCc2c(ccc3ccccc23)N1CCC#N (stereo unspecified)
inactive: HT29 colon 100% | SNB-75 CNS 74.2% | SNB-19 CNS 99% | U251 CNS 89.7% | SK-MEL-5 melanoma 89.2% | UACC-62 melanoma 91% | LOX IMVI melanoma 85.7% | SK-MEL-28 melanoma 91.2% | SK-MEL-2 melanoma 134%

CO/N=C(/C(=O)NC1C(=O)N2C(C(=O)O)=C(COC(N)=O)CSC12)c1ccco1 (stereo unspecified)
inactive: HT29 colon 111% | SNB-75 CNS 91.6% | SNB-19 CNS 95.5% | U251 CNS 107% | SK-MEL-5 melanoma 110% | UACC-62 melanoma 103% | LOX IMVI melanoma 102% | SK-MEL-28 melanoma 114% | SK-MEL-2 melanoma 100%

COc1ccc(-c2nc(-c3nc4cc(Cl)c(Cl)cc4[nH]3)c3ccccn23)cc1
inactive: HT29 colon 51.4% | SNB-19 CNS 50.5% | U251 CNS 22.6% | SK-MEL-5 melanoma 48.3% | UACC-62 melanoma 88.9% | LOX IMVI melanoma 43.6% | SK-MEL-28 melanoma 62.2% | SK-MEL-2 melanoma 58.1%
active: SNB-75 CNS -29.1%

COc1ccc(-c2nc(-c3nc4ccc(Cl)cc4[nH]3)c3ccccn23)cc1
inactive: HT29 colon 34.7% | SNB-19 CNS 20.3% | SK-MEL-5 melanoma 50.7% | UACC-62 melanoma 82.5% | LOX IMVI melanoma 30.4% | SK-MEL-28 melanoma 12% | SK-MEL-2 melanoma 41%
active: SNB-75 CNS -89.4% | U251 CNS 7.5%

COc1ccc(-c2nsc3c2NC(=O)CC3c2ccc(F)cc2)cc1 (stereo unspecified)
active: HT29 colon 4.71% | SK-MEL-2 melanoma -11.7%
inactive: SNB-75 CNS 63.5% | SNB-19 CNS 72.5% | U251 CNS 33.6% | SK-MEL-5 melanoma 20.5% | UACC-62 melanoma 51.2% | LOX IMVI melanoma 44.4% | SK-MEL-28 melanoma 57.5%

CCOCC(=O)C(C#N)c1ccc(Cl)c(Cl)c1 (stereo unspecified)
inactive: HT29 colon 104% | SNB-75 CNS 78.2% | SNB-19 CNS 107% | U251 CNS 94.7% | SK-MEL-5 melanoma 96% | UACC-62 melanoma 95.4% | LOX IMVI melanoma 100% | SK-MEL-28 melanoma 100% | SK-MEL-2 melanoma 115%

COc1ccc2c(c1)[n+]([O-])c(C#N)c(NC(=O)c1ccco1)[n+]2[O-]
inactive: HT29 colon 101% | SNB-75 CNS 110% | SNB-19 CNS 95.6% | U251 CNS 98.5% | SK-MEL-5 melanoma 79.3% | UACC-62 melanoma 98.2% | LOX IMVI melanoma 95.1% | SK-MEL-28 melanoma 120% | SK-MEL-2 melanoma 101%
